Laboratory results reported in PubChem BioAssay AID463173 (ICCB-Longwood Screening Facility, Harvard Medical School, 2010).
Out of some 52,000 compounds screened, about 4,300 (8.3%) were called active. The list comes from a sample in which actives are over-represented; it also holds similar structures and randomly drawn compounds. Values without a mark were called inactive. Cut-off read from the data, not from the text of the source: active = survival mostly below about 52% (no sharp cut-off); inactive = mostly above about 56%.

These compounds were tested on DeltatarO mutant (assay: S. aureus survival, RN4220 and DeltatarO strains – OD600, teichoic acid synthesis inhibitors, primary screen (AID 463173)). Conditions: S. aureus RN4220 wild type/DeltatarO growth, OD600, 18 h, hits give low values, screened at 18.75 µg/mL (by protocol).
Compound O=C(Nc1cc(-c2nc3cc(Cl)ccc3o2)ccc1Cl)c1cccs1 has a survival of 59%. For COc1ccc2c(c1)c1c(c(=O)n(CCc3ccccc3)c(=O)n1Cc1ccc(F)cc1)n2C, the survival was 6% (active). CCOC(=O)c1c(-c2ccccc2)oc2ccc(N(C(C)=O)S(=O)(=O)c3cc(C)ccc3C)cc12 showed a survival of 54%. With O=C(Nc1cccnc1)c1ccccc1Oc1ccccc1 the survival was 65% (active). For CCCN1C(=O)C2(c3ccccc31)c1c(oc3cc(C)c(C)cc3c1=O)C(=O)N2CCCOC (centres undefined), the survival was 55% (active). In the case of COc1ccc(-c2cc(C(F)(F)F)n3nc(C(=O)NCC45CC6CC(CC(C6)C4)C5)cc3n2)cc1, the survival is reported as 29% (active). Work on Cn1nccc1C(=O)NCc1ccc2c(c1)CCN2C(=O)c1ccccc1 yielded a survival of 90%. With CCOc1ccc(S(=O)(=O)Nc2ccc3c(c2)c(C(C)=O)c(C)n3S(=O)(=O)c2ccc(OCC)cc2)cc1 the survival was 67%. In the case of Cc1c(C(=O)NCc2ccccc2Br)oc2ccc3c(c12)C(=O)CC(C)(C)O3, the survival is reported as 83%. For CC(C)(C)C1CCc2c(sc(NC(=O)c3ccncc3)c2C(=O)Nc2ccccc2Cl)C1 (centres undefined), the survival was 71%. Work on COc1ccc(CNC(=O)Cn2c(SCC(=O)Nc3ccc(OC)cc3)nc3ccccc32)cc1 yielded a survival of 89%. COc1cc(C(=O)N(Cc2cccnc2)c2nc3cc(C)c(C)cc3s2)cc(OC)c1OC showed a survival of 49%. For Cc1ccc(C(=O)Nc2ccc3oc(-c4ccccc4C)nc3c2)cc1, the survival was 65%. With O=C(Nc1ccc(Br)cc1)C1CCCN(S(=O)(=O)c2ccc(Br)s2)C1 (centres undefined) the survival was 82%. For CCCn1c(COc2cccc(C)c2)nc2ccccc21, the survival was 12% (active). Work on CCOC(=O)c1c(C)[nH]c(CCC(=O)NCc2ccccc2C)c1C yielded a survival of 80%. CCCCOc1ccc(C(=O)Nc2sc3c(c2C(=O)OCC)CCCCC3)cc1 showed a survival of 50%. Compound Cc1ccc(NC(=O)N2CCC(CN3CCCCCC3)CC2)c(Cl)c1 has a survival of 84%. CC(=O)c1ccc(NC(=O)C2CCCN(S(=O)(=O)c3ccc4c(c3)CCCN4C(C)=O)C2)cc1 (centres undefined) showed a survival of 93%. In the case of O=C(Nc1cc2c(s1)CCCC2)c1ccccc1, the survival is reported as 46% (active). In the case of COC(=O)c1ccc(NC(=O)CCc2c(C)nc3c(c(C)nn3C(C)(C)C)c2C)cc1, the survival is reported as 59%. Cc1cc(C)cc(-n2c(SCC(=O)Nc3nnc(C)s3)nc3c([nH]c4ccccc43)c2=O)c1 showed a survival of 68%. Work on Cc1oc(CC(C)C)cc1C(N)=O yielded a survival of 100%. N#Cc1ccc(CSc2nnc(-c3ccc(Br)cc3)o2)cc1 showed a survival of 87%. In the case of Cc1ccc(-c2nc3ncccc3o2)cc1NC(=O)COc1ccc(C(C)C)cc1, the survival is reported as 6% (active). Work on CC1CCN(c2nc3c(S(=O)(=O)c4ccccc4)nnn3c3ccsc23)CC1 yielded a survival of 113%. In the case of CCc1ccc(NC(=O)CC2C(=O)N(c3ccc(C)cc3)C(=O)N2CCc2ccncc2)cc1 (centres undefined), the survival is reported as 81%. With Cc1ccc(-c2noc(CSc3nnc(C)n3-c3ccc(F)cc3)n2)cc1 the survival was 61%. Work on Cc1ccc(-c2cn(-c3cccc(Cl)c3)c(S(=O)(=O)CC(=O)Nc3ccccc3F)n2)cc1 yielded a survival of 61%. Compound COc1ccc(C)cc1NC(=O)NCc1ccc2c(c1)CCN2C(=O)c1ccccc1 has a survival of 105%. O=S(=O)(c1ccc(OC(F)(F)F)cc1)N1CCC(c2nc3ccccc3s2)CC1 was tested, and the survival was 65%. In the case of CC(C)Oc1ccc(NC(=O)c2cc3ccccc3o2)cc1, the survival is reported as 40% (active). In the case of Cc1ccc(S(=O)(=O)c2nc(-c3ccccc3)oc2N2CCN(c3ccccc3)CC2)cc1, the survival is reported as 85%. For COc1ccc(-c2cc(C(F)(F)F)nc(NCc3ccccc3)n2)cc1, the survival was -4% (active). In the case of CCc1ccc(NC(=O)CN2CCSc3ccc(S(=O)(=O)N4CCCC4)cc32)cc1, the survival is reported as -4% (active). In the case of O=C(CSCc1ccccc1Cl)N1CCN(c2ccc(Cl)cc2)CC1, the survival is reported as 92%. Work on CCOC(=O)C1CCN(c2nc(-c3ccc(Br)cc3)nc3ccccc23)CC1 yielded a survival of 83%. Work on Cc1ccccc1Cn1c(=O)n(CC2CCC(C(=O)N3CCC(C)CC3)CC2)c(=O)c2sccc21 (centres undefined) yielded a survival of 73%. With Cc1c(C(=O)N2CCC(C)CC2)c(S(=O)(=O)NCc2ccc(Cl)cc2)c(C)n1C the survival was 128%. CCn1c(=O)cc(SCC(=O)NCCc2ccc(Cl)cc2)c2ccccc21 showed a survival of 76%. With COc1ccc(CNC(=O)C(=O)Nc2cccc(C)c2C)cc1 the survival was 61%. Compound COCCCn1c(=O)c2sccc2n2c(CCCC(=O)NCc3ccc(F)cc3)nnc12 has a survival of 92%. CCOc1ccc(NC(=O)Cn2c(=O)n(CC(=O)NCCc3ccccc3)c(=O)c3sccc32)cc1 was tested, and the survival was 71%. In the case of COc1ccc(NC(=O)C(=O)NCC(c2cccnc2)N2CCc3ccccc32)cc1OC (centres undefined), the survival is reported as 61%. Cc1ccc(Cn2c(=O)n(-c3ccccc3)c(=O)c3ccc(C(=O)NCc4ccco4)cc32)cc1 showed a survival of 75%. In the case of CCc1nnc2c3ccccc3nc(Nc3ccc(F)c(Cl)c3)n12, the survival is reported as 62%. Compound CC1=C(c2ccc(Cl)cc2)S(=O)(=O)N=C1N1CCN(c2cccc(C)c2)C(C)C1 (centres undefined) has a survival of 89%. CCOC(=O)c1cc(=O)n2[nH]c(-c3ccc(Br)cc3)cc2n1 gave a survival of 93%. COc1cccc(/C=C(\C#N)C(=O)Nc2ccc(NC(C)=O)cc2)c1OC was tested, and the survival was 89%. With CCC(=O)C1=C(c2ccc(OC)c(OC)c2)N(C(=O)CC)n2c(nnc2-c2ccc(C)cc2)S1 the survival was 68%. For CC(C)c1ccc2oc(-c3cc(NC(=O)c4cccs4)ccc3Cl)nc2c1, the survival was 16% (active). For Cc1ccc(NC(=O)c2cc3c(Cl)nc4ccc(C)cc4c3s2)c(Cl)c1, the survival was 68%. Work on O=S(=O)(c1ccccc1)c1nc(-c2cccc(Cl)c2)oc1NCc1ccccc1 yielded a survival of 83%. COc1cccc(CNC(=O)CCn2nc(C)c3c(C)n(-c4ccccc4)nc3c2=O)c1 was tested, and the survival was 83%. In the case of Cc1cc(=O)n(Cc2ccccc2)c2c1c(C)nn2-c1ccccc1, the survival is reported as 89%. CC(C)(C)c1ccc(C(=O)NCC(c2ccco2)S(=O)(=O)c2ccccc2)cc1 (centres undefined) gave a survival of 101%. For Cc1ccc2[nH]c(=O)c3cc(C(=O)N(CCCOC(C)C)Cc4ccco4)sc3c2c1, the survival was 56% (active). In the case of COc1ccc(-c2cc(C(F)(F)F)nc(SCC(=O)N(C)Cc3ccccc3)n2)cc1, the survival is reported as 44%. Compound Cc1ccc(CNc2ccc(-c3nc(-c4ccco4)no3)cc2[N+](=O)[O-])cc1 has a survival of 53%.
